High-throughput results as filed in PubChem BioAssay.
The list is not random: actives were taken first. Their share in the collection is about 1.5%.
Coupling enz: coupling enzyme interference in Giardia aldolase counter-screen | coupling enzyme system counterscreen, AmpLite Red fluorescence | actives 0.67% (n = 290,000) | activity change, negative = inhibition, % at 58.2 µM, hits read low; in the data active means activity change below about -30%
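Final compound at 57.5 uM, incubated 10 min at RT with coupling enzyme reagent (glyceraldehyde-3-phosphate), then 20 min with substrate and AmpLite Red detection. Fluorescence read at 525/598 nm; tests interference with the coupling assay, not aldolase inhibition.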
PI4K2A inh: inhibitors of human PI4K2A; actives 0.13% (n = 420,000); purified PI4K2A, ADP-Glo luminescence, 1 h; stronger effect = lower value; AID 1346378; activity change, negative = inhibition, % at 76.9 µM; in the data active means activity change below about -50%; inconclusive means mostly about -30% to -49%
Target sequence (Q9BTU6 whole entry, looked up): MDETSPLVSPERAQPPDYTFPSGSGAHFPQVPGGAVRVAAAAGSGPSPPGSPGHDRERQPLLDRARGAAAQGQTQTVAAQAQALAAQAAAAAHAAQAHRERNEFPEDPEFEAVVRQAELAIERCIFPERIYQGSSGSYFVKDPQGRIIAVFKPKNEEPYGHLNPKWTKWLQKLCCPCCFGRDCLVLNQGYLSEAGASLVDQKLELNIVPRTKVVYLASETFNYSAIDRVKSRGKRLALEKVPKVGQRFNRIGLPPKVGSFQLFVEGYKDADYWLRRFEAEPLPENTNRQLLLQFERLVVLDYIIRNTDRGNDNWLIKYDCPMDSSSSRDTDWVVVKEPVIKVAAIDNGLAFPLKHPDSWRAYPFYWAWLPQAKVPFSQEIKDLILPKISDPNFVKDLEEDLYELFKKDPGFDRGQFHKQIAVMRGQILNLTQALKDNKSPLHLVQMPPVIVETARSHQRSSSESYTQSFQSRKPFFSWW
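ADP-Glo luminescence measured ADP generated by PI4K2A enzyme (4 ug/mL before mixing) with 1.2 mM PI substrate (pre-mix) and 300 microM ATP (pre-mix). Tris pH7.5 buffer with MgCl2, Triton X-100; 1 h reaction at ambient temperature.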
rTrxR1 inhibitor: rat TrxR1 inhibition; O89049; recombinant rTrxR1, NADPH fluorescence consumption, selenite substrate; Potency, µM (top dose mostly 114 µM), actives largely listed as inhibitors; actives 1% (n = 390,000); further: nearly all actives have a fitted effect of over 65% in size
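Rat TrxR1 (90 nM in the dispensed reagent) was pre-reduced with 400 uM NADPH for 5 min at room temperature, then incubated with compound for 15 min. After 400 uM selenite was added, NADPH fluorescence (Ex 340/Em 450 nm) was followed for 8 min.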
GALK inh: blocks human galactokinase activity; P51570; Purified GALK, Kinase-Glo residual ATP luminescence; Potency, µM (highest dose often 57.5 µM), hits mostly inhibitors; actives 0.007% (n = 270,000); AID 1868
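Kinase-Glo Plus luminescence measured ATP left after a 1 h room-temperature reaction. The reaction used 5 nM GALK, 100 uM galactose and 35 uM ATP at pH 8.0 (20 mM HEPES, 5 mM MgCl2, 60 mM NaCl, 1 mM DTT, 0.01% BSA).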
Giardia kill: Giardia lamblia killing. Giardia lamblia trophozoite viability. activity change, % at 7.66 µM, hits read low. actives 0.15% (n = 340,000). AID 540267; in the data active means activity change below about -80%; inconclusive means between about -30% and that limit;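 further: parasites exposed to compound for two days anaerobically before the ATP read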
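ATP-content bioluminescence gauges trophozoite survival. Cells (100/well) receive compound and incubate anaerobically for 48 hrs at 37 deg C; detection reagent follows for 15-30 min at room temperature.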
TrxR1 substrate: is turned over as a substrate by rat TrxR1. purified TrxR1 substrate turnover, NADPH consumption readout. Potency, µM (highest dose often 114 µM). actives 0.01% (n = 390,000). AID 588456; further: nearly all actives have a fitted effect of over 50% in size
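Rat TrxR1, dispensed at 90 nM, was prereduced with 400 uM NADPH (final) for 5 min at ~22 deg C, then incubated with compound 15 min before 400 uM selenite. A first-read NADPH fluorescence drop versus no-compound background flagged substrates.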
A number is an active result; i = inactive; ? = inconclusive; nt = no result shown; ! = not confirmed by another sample; [ ] = another dose, or the depositor's remark. Unless noted, the call rests on the fitted dose curve; in most records, active means well fitted curve in the direction sought with a large enough effect; inconclusive means small, poorly fitted or top-dose-only effect, or another doubt; inactive means no such curve, though single readings can be large; an effect the other way counts as inactive or inconclusive.

SMILES	Coupling enz	PI4K2A inh	rTrxR1 inhibitor	GALK inh	Giardia kill	TrxR1 substrate
COc1ccc(-c2onc(C)c2C)cc1S(=O)(=O)N1c2ccccc2CC1C (centres undefined)	nt	i	i	nt	nt	i
CCc1ccc(NC(=O)CSc2nnc(-c3ccccc3)n2C)cc1	nt	nt	i	nt	nt	i
CCN1C(=O)CS/C1=N\S(=O)(=O)c1ccc(Cl)cc1	i	i	i	i	i	i
CC(=O)Oc1ccccc1C(=O)C=Cc1cccc([N+](=O)[O-])c1	nt	i	25µM	nt	i	i
CCOC(=O)c1c(NC(=O)c2nc(SCC)ncc2Cl)sc(C(C)=O)c1C	nt	i	i	nt	nt	i
CCc1ccc(-c2nc(CS(=O)CC(=O)O)c(C)o2)cc1 (centres undefined)	i	i	3.5µM	nt	i	i
C=C1N(C)c2cc([N+](=O)[O-])c(N)cc2C1(C)C	-41	i	?	i	i	i
Cc1ccc(/C=N/NC(=O)c2cccc(S(=O)(=O)Nc3ccccc3Cl)c2)s1	-34	i	i	i	i	i
CCCc1cc(=O)[nH]c(SCC(=O)NC2CCCc3ccccc32)n1 (centres undefined)	-38.1	i	i	i	i	i
O=C(NC(=S)Nc1ccccc1)c1ccc(Br)o1	i	i	i	i	i	i
CC(NC(=O)CCl)c1ccc(Cl)c(Cl)c1 (centres undefined)	i	i	40µM	i	i	i
CC1C/C(=C\c2cccnc2)C(=O)/C(=C/c2cccnc2)C1 (centres undefined)	i	i	50µM	i	?	i
COc1ccccc1N(C(C)=O)C1=C(Cl)C(=O)c2ccccc2C1=O	nt	i	nt	nt	nt	nt
Cc1ccccc1CS(=O)(=O)c1nnc([C@H](CC(C)C)NC(=O)OC(C)(C)C)o1	i	i	4µM	i	i	i
CCC(c1ccc(O)c(O)c1)C(CC)c1ccc(O)c(O)c1 (centres undefined)	nt	i	7.9µM	nt	i	i
C/C=C\C=C/C(=O)Nc1cccc(C2=NOC3(C2)C[C@@H](C(N)=O)N(C(=O)COc2ccc(Cl)cc2)C3)c1 (some centres undefined)	i	i	5.6µM	i	i	i
Cc1ccc(C(=O)NC(C#N)=C(Cl)Cl)cc1	i	i	3.2µM	i	i	i
O=C(NC(=S)Nc1cccnc1)c1ccccc1	i	i	i	i	i	i
COc1ccc(-n2nc(CCC(=O)N(C)O)cc2-c2ccc(Cl)cc2)cc1	nt	i	nt	nt	nt	nt
O=C(CC(C(=O)O)n1ccnc1)c1ccc(Cl)cc1 (centres undefined)	nt	nt	1.78µM	nt	nt	i
Cc1cccc(-n2nc([N+](=O)[O-])c(=NCc3cccnc3)n2O)c1	i	i	i	i	-88	i
O=C1C=CC(=O)c2c(O)c(CO)c(CO)c(O)c21	nt	-53	?	nt	i	i
O=C1C(Cl)=C(N2CCCCCC2)C(=O)N1c1ccccc1Cl	i	i	i	i	i	i
NCCNCCNCCN	i	i	i	nt	i	i
CCN1CCCCC(NC(=O)c2ccc(F)cc2)C1=O (centres undefined)	nt	i	nt	nt	nt	nt
SMILES	Coupling enz	PI4K2A inh	rTrxR1 inhibitor	GALK inh	Giardia kill	TrxR1 substrate
COc1cccc2nccc(/C=C/c3ccc(N(C)C)cc3)c12	nt	nt	i	nt	nt	i
Nc1ccc2c(c1)C(=O)c1ccccc1C2=O	nt	i	i	nt	i	i
COc1cc2oc(=O)c(CC(=O)NCCc3ccccc3F)c(C)c2cc1OC	nt	i	?	nt	nt	i
O=C(Nc1ncccn1)c1cc([N+](=O)[O-])cc([N+](=O)[O-])c1	i	i	i	i	i	i
O=[N+]([O-])c1cc(F)c2cccnc2c1O	i	?	45µM	nt	i	i
O=C(N/N=C/c1cccc([N+](=O)[O-])c1)c1ccccc1-n1cccc1	-38.2	i	i	i	i	i
Cc1snnc1C(=O)NC(=S)Nc1ccccc1	i	i	16µM	i	i	i
CCOC(=O)/C(=C\c1ccccc1)C(=O)c1cc(C(C)=O)c(Nc2ccccc2)s1	i	i	i	i	i	i
COc1cccc(NC(=O)c2nc(SC)ncc2Cl)c1	i	i	?	i	i	i
CC(C)C[C@H](NC(=O)OC(C)(C)C)c1nnc(SCc2ccccc2)o1	i	i	i	i	i	i
COc1cccc(-n2nc(C(N)=O)c(O)cc2=O)c1	i	i	i	i	i	i
C=C(/C=C/c1ccc(N(C)C)cc1)c1nc2ccccc2s1	nt	nt	i	nt	nt	i
Cc1ccc(-n2c(SCC(=O)c3ccccc3Br)nnc2-c2ccncc2)cc1	nt	i	nt	nt	nt	nt
Oc1ccc(/C=C/c2ccc3ccccc3n2)cc1	i	-74.8	i	i	?	i
Cc1c(CCOC(=O)c2cc([N+](=O)[O-])cc([N+](=O)[O-])c2)sc[n+]1CC(=O)c1ccccc1	i	i	79µM	i	i	i
O=C1C=CC(=O)N1CCNc1ncc(C(F)(F)F)cc1Cl	i	i	2µM	i	i	i
C1=Cc2ccccc2/C1=C\c1cccc(/C=C2\C=Cc3ccccc32)c1	nt	nt	20µM	nt	nt	i
CCOc1ccc(CCNC(=O)Cn2ncc3c(=O)oc4ccc(C)cc4c32)cc1	nt	i	i	nt	nt	i
CC(=O)N(C1=C(N2CCOCC2)C(=O)c2ccccc2C1=O)c1ccc(C(=O)O)cc1	-54	i	7.9µM	i	i	i
CC(C)(C)c1cc[n+](-c2nc([O-])sc2C=O)cc1	i	i	i	nt	i	i
Cc1nn(-c2ccccn2)c2c1-c1nc(N3CCOCC3)ncc1CC2	-39	i	i	i	i	i
N#CC(C#N)=C1C(=O)N(CCN2CCOCC2)c2ccccc21	-36	i	i	i	i	i
CC(C)(C)OC(=O)N[C@@H](Cc1ccccc1)c1nnc(S(=O)(=O)Cc2cccc(F)c2)o1	i	i	0.63µM	i	i	i
Nc1c(I)cc(I)c(C(=O)N(CCC(=O)O)c2ccccc2)c1I	nt	i	nt	nt	nt	nt
Cc1ccccc1C(=O)NC1CCCCN(C(C)C)C1=O (centres undefined)	nt	i	nt	nt	nt	nt
CCCCc1nc2c(c3c1C[C@H](C)OC3)CN(C(=O)c1ccco1)CC2	i	nt	nt	nt	nt	nt
Cc1cccc(N(CC(=O)NCCSCc2ccco2)S(=O)(=O)c2ccccc2)c1	i	i	11µM	i	i	i
Cc1cc(NS(=O)(=O)c2ccc(NC(=S)NC(=O)c3ccccc3)cc2)no1	i	i	45µM	i	i	i
CC1=C(C#N)C(=O)NC(=O)/C1=C\c1ccc(-c2ccc(C)cc2[N+](=O)[O-])o1	i	i	16µM	i	i	i
CCS(=O)(=O)c1ncc(Cl)c(C(=O)Nc2c(C(=O)Nc3cccc(C)c3)oc3ccccc23)n1	nt	i	i	nt	nt	i
